Measurements published in the supplement of paper PMC11624193, “Coupling cellular drug-target engagement to downstream pharmacology with CeTEAM” (Nature Communications, 2024).
Structures can show the parent of a compound that is named as a salt. A number with no mark means an inactive call.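 How the source made its calls: active = log2 fold change beyond 2 SD from the library mean after excluding viability outliers; inactive = within 2 SD.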

molecular target: PARP1 L713F-nLuc biosensor (HCT116) (UniProt P09874); experiment: PARP1 L713F-nLuc/akaLuc ratio relative to DMSO control (biosensor stabilization) (fold change); higher = more PARP1 biosensor stabilization (target engagement / stabilizer), active = hit call of the paper; settings: stock concentration (mM; final µM = stock mM x 1): 10; 24 h
Sequence (P09874 whole entry L713F, looked up): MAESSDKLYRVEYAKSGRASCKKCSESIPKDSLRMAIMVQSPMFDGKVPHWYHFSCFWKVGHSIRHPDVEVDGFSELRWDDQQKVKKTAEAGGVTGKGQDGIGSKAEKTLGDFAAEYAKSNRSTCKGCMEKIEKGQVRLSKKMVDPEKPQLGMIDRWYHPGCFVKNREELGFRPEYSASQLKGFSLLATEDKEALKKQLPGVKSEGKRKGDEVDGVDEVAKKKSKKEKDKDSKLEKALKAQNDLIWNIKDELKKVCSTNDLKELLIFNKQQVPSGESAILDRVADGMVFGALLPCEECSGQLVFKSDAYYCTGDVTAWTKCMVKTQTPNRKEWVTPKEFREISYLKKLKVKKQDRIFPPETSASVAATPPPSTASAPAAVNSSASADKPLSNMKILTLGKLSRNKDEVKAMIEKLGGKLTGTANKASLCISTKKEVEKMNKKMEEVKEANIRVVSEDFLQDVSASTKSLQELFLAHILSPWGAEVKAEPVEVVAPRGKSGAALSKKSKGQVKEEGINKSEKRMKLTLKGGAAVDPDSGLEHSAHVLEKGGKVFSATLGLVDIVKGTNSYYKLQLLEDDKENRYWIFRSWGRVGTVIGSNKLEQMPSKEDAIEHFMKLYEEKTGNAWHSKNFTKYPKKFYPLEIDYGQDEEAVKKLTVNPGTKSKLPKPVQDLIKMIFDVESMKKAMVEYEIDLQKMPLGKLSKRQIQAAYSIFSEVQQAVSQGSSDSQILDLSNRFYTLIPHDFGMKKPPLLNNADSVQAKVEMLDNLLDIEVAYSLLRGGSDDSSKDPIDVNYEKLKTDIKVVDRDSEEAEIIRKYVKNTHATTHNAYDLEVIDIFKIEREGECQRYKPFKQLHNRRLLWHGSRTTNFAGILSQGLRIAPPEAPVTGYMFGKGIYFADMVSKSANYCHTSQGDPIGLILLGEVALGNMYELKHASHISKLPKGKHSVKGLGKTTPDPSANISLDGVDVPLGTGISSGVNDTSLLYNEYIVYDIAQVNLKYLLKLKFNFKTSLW

SMILES	PARP1 L713F-nLuc/akaLuc ratio
CC#CC(=O)N1CC[C@@H](n2c(=O)n(-c3ccc(Oc4ccccc4)cc3)c3c(N)ncnc32)C1 [ONO-4059 (GS-4059) hydrochloride]	1.06
N#Cc1c(-c2ccccc2)cc(-c2cc(Br)ccc2O)[nH]c1=O	0.708
CCCCNc1ncc(C(=O)NCc2ccc(-n3ccnc3)cc2)c(NC2CCC(O)CC2)n1 (configuration not stated)	0.954
CN1CCC(CNc2ccc3ncc(-c4cccc(OC(F)(F)F)c4)n3n2)CC1	1.51
COc1nc(N)nc2c1ncn2[C@@H]1O[C@H](CO)[C@@H](O)[C@@H]1O [Nelarabine]	1.15
COC(=O)Nc1nc2cc(Sc3ccccc3)ccc2[nH]1 [Fenbendazole]	2.66
C=CC(=O)Nc1cccc(Nc2nc(Nc3ccc(N4CCN(C(C)=O)CC4)cc3OC)ncc2C(F)(F)F)c1 [Rociletinib (CO-1686, AVL-301)]	0.886
CCN(C(=O)CO)[C@H]1CN(/C(=N\C#N)Nc2cccc(OC(F)F)c2)N=C1c1ccc(Cl)c(Cl)c1	1.37
Cc1ccc(Oc2nc3cc(-c4ccc5c(ccn5C)c4)c(Cl)cc3[nH]2)cc1C(=O)O	0.541
Cn1cc(C(N)=O)ccc1=O [Nudifloramide]	0.909
Cc1ncc(Cl)cc1NCc1ccc(C(=O)N[C@@H](CC2CCCC2)C(=O)NC2CC2)s1	0.585
CCOc1cccc2c1N[C@@H](c1ccc(C(=O)O)cc1)[C@H]1CC=C[C@@H]21 [LIN28 inhibitor LI71]	0.616
